Measured values reported in the supplement of paper PMC6555819.

Experiments:
Experiment in all cases: PBM binding z-score (relative to random genomic background probes); higher = stronger binding; sequences stand for … in GC…GCGATTGACAGCGTAGAATGAAGG
[1] = tested on: FXR:RXRa (NR concentration 270 nM, RXRa partner concentration 90 nM)
Outline: (§1)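 Ligand-free nuclear receptor dimers were bound for 1 h to custom Agilent 4×180K protein-binding microarrays. Detection used antibodies against each partner (one per run). Binding z-scores rest on regression-normalized fluorescence, with random background probes as the reference.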

[2] = tested on: LXRa:RXRa (NR concentration 270 nM, RXRa partner concentration 90 nM)
Outline: as §1

[3] = tested on: LXRa homodimer (NR concentration 270 nM)
Outline: as §1

[4] = tested on: LXRb:RXRa (NR concentration 270 nM, RXRa partner concentration 90 nM)
Outline: as §1

[5] = tested on: LXRb homodimer (NR concentration 270 nM)
Outline: as §1

[6] = tested on: PPARa:RXRa (NR concentration 270 nM, RXRa partner concentration 90 nM)
Outline: as §1

[7] = tested on: PPARg:RXRa (NR concentration 180 nM, RXRa partner concentration 90 nM)
Outline: as §1

[8] = tested on: PPARg:RXRa 270nM:90nM, anti-RXR (NR concentration 270 nM, RXRa partner concentration 90 nM)
Outline: as §1

[9] = tested on: PPARg:RXRa 30nM:10nM, anti-RXR (NR concentration 30 nM, RXRa partner concentration 10 nM)
Outline: as §1

[10] = tested on: PPARg:RXRa 90nM:30nM, anti-RXR (NR concentration 90 nM, RXRa partner concentration 30 nM)
Outline: as §1

[11] = tested on: PPARg:RXRa DBDmut IVT, anti-RXR (DBD mutation: RXRa K156A/R161A, NR concentration 270 nM, RXRa partner concentration 90 nM)
Outline: as §1

[12] = tested on: PPARg:RXRa IVT, anti-PPARg (NR concentration 270 nM, RXRa partner concentration 90 nM)
Outline: as §1

[13] = tested on: PPARg DBDmut:RXRa IVT, anti-PPARg (DBD mutation: PPARg1 K132A/R137A, NR concentration 270 nM, RXRa partner concentration 90 nM)
Outline: as §1

[14] = tested on: PPARg DBDmut IVT, anti-PPARg (DBD mutation: PPARg1 K132A/R137A, NR concentration 270 nM)
Outline: as §1

[15] = tested on: PPARg homodimer (NR concentration 180 nM)
Outline: as §1

[16] = tested on: PXR:RXRa (NR concentration 270 nM, RXRa partner concentration 90 nM)
Outline: as §1

[17] = tested on: PXR homodimer (NR concentration 270 nM)
Outline: as §1

[18] = tested on: RARa:RXR (NR concentration 270 nM, RXRa partner concentration 90 nM)
Outline: as §1

[19] = tested on: RARa homodimer (NR concentration 270 nM)
Outline: as §1

[20] = tested on: RARb:RXRa (NR concentration 270 nM, RXRa partner concentration 90 nM)
Outline: as §1

Sequence	PBM binding z-score [1]	PBM binding z-score [2]	PBM binding z-score [3]	PBM binding z-score [4]	PBM binding z-score [5]	PBM binding z-score [6]	PBM binding z-score [7]	PBM binding z-score [8]	PBM binding z-score [9]	PBM binding z-score [10]	PBM binding z-score [11]	PBM binding z-score [12]	PBM binding z-score [13]	PBM binding z-score [14]	PBM binding z-score [15]	PBM binding z-score [16]	PBM binding z-score [17]	PBM binding z-score [18]	PBM binding z-score [19]	PBM binding z-score [20]
CAAACTAGGCCACGAAAGGTCAAAGTCGAATGAC	5.14	6.19	5.85	5.69	1.75	6.2	7.45	6.7	4.3	6.62	7.17	7.41	1.6	1.85	4.86	5.73	1.95	6	2.49	4.68
TCATGTAGGTAAAGGTGAAAGTCGAACGATATGA	1.05	1.11	-0.13	1.23	-0.337	3.46	4.4	4.72	4.32	4.81	4.4	4.97	1.57	1.56	0.969	0.939	0.207	1.53	0.733	2.05
CCTACTGGGCCGAAAAGGTCATTGATGCCGATAA	3.42	4.38	2.91	3.93	0.134	4.47	1.7	3.34	0.611	2.39	0.922	2.21	-1.07	-1.05	1.68	4.56	1.74	4.84	0.458	3.77
TGAATGAGGTTATAAGCTCAGGGAACGTTGCAAA	1.24	0.975	-0.535	1.01	-0.391	2.67	0.877	2.07	0.7	1.54	1.28	1.28	0.166	0.543	-0.0591	0.55	-0.553	1.26	-1.17	1.04
CGAACTAGGTCAAGGTCAGTGAATCTCCGCACGC	4.73	3.81	1.23	2.95	0.0681	5.17	8.71	6.93	4.44	7.24	7.95	8.28	1.6	0.259	3.84	3.45	1.03	3.61	1.62	4.86
CCTCGGAGGACAACAGGAGATCAGAGCTGCCAGA	-0.269	-0.36	-0.193	-0.853	-1.12	-0.626	0.424	-0.794	-0.377	-0.822	-0.232	-0.63	-1.13	-1.73	-0.0101	-0.68	-0.412	-0.621	-0.0651	0.694
TCTTGTAGATCAGCAGGTAAAGAAAGCTGGCCAA	0.051	0.0639	-0.443	-0.119	-0.519	0.422	-0.331	0.955	2.5	1.69	1.27	0.386	-0.0476	-0.531	-0.175	-0.0594	-0.358	0.111	0.0298	-0.482
TAGCCTGGGTCATGGGCCAGTATACCACGCGAAC	3.85	2.34	-0.426	2.04	-0.671	4.14	4.11	3.94	1.09	2.53	0.288	3.03	0.752	-1.17	1.52	1.73	-0.609	2.83	-0.797	3.26
TCGAGTAGGTTAGGGGCTTTCAGAATGGCGTCGA	-0.147	0.172	-0.23	0.6	-0.232	0.524	0.208	1.76	0.813	1.15	2.03	1.11	-0.958	-0.419	0.523	-0.179	-0.00687	-0.485	0.102	0.395
TCATATAGGTAATACCGGTGAAAGTCGGCATCTA	0.519	0.637	0.169	0.726	0.0983	1.44	0.698	2.2	4.02	3.31	3.57	2.28	0.77	0.786	0.599	0.488	0.00655	1.01	0.792	0.224
TGAATGAGGTTAAAGATCGGGGAACGTGGCGTCG	2.84	2.61	-0.0577	1.64	0.61	4.29	4.54	5.57	3.66	5.49	2.68	3.12	1.11	-0.0519	0.857	1.55	0.231	2.5	0.262	2.15
CAAGCTAGGTCACCGGAAGGTCAAAGTCCGCATG	6.4	6.14	4.88	5.32	0.898	5.38	5.86	5.76	2.96	4.67	4.7	5.3	0.445	0.749	9.68	6.22	2.44	7.91	3.45	5.53
TCTAGTCGGTCACGGAGGTCACACACGACGGGTA	4.64	4.8	4.58	3.54	0.882	4.58	5.07	4.97	3.86	4.54	4.17	5.71	2.36	0.492	3.93	4.93	2.24	5.02	1.39	4.56
CGTCCAGGGTCAGAGAGGTCAGTGAATGCCGAGT	5.65	4.8	1.62	4.15	-0.103	4.87	3.32	4.21	1.19	2.81	1.59	2.32	-0.324	-0.926	3.95	6.01	9.1	5.52	1.6	4.77
CCAGACAGGTGAAAGGTAACTAAGTCTGGTACGC	0.301	0.559	-0.431	0.84	-0.415	3.31	5.33	6.03	4.37	6.14	1.58	2.54	-0.18	-0.253	0.909	0.819	0.101	1.81	0.324	1.14
CCCGAAAGGTCGGTTGAGGTGAGTATACGGATAA	3.38	2.22	0.406	1.69	0.134	2.76	0.61	1.12	0.00163	0.671	0.203	0.845	-0.316	-0.0998	1.28	3.49	0.481	2.51	0.922	3.33
GCGACAGGGGCATCAGCAGGTTACCATAACTTAA	0.0406	0.297	-0.329	1.42	-0.683	1.33	0.386	0.0152	-0.411	-0.547	0.0717	-0.102	-1.02	-1.18	0.4	0.643	0.0793	1.08	-0.68	1.27
ATATGTAGGTTACATCCGGGTCATTCAGGCTATG	2.66	4.27	1.82	3.02	0.76	4.32	5.92	5.17	2.54	4.54	7.56	7.11	2.58	1.6	2.15	3.62	2.13	3.64	0.928	2.23
ATCGAGAGGTCGAGGTGAGTATAGAGAAAGGGAA	2.84	2.37	-0.153	1.78	-0.102	3.68	2.19	2.16	0.414	1.15	-0.102	1.75	0.955	0.168	0.817	1.9	-0.0163	2.63	-0.363	3.14
AGAATGCGGTTATTAAGATCAGGGAATTGCGGTC	-0.258	-0.138	-0.259	-0.43	-0.728	-0.484	0.0333	-0.202	-0.149	-0.182	-0.161	0.143	-0.136	-0.574	-0.18	-0.396	0.0419	-0.457	0.329	-0.0684
AGAAAGAGGTTATACGTAGATCAGGGAAGAAAGT	3.01	2.51	0.203	2.19	0.538	3.37	1.84	1.7	0.807	1.23	1.97	1.35	0.646	0.799	0.915	1.54	0.627	2.07	1.16	2.08
CGAAGGAGGGCATGAGTTGATAGCAAATGCCGAT	-0.0276	-0.0888	-0.504	-0.073	-0.785	0.988	1.13	1.1	0.326	0.97	2.57	2.1	0.0677	-0.445	0.352	0.02	-0.165	0.152	-0.898	1.53
TCATATAGGTAAAGGTGAAAGGCGAACGATATGA	0.813	1.12	-0.0796	1.17	0.0383	3.4	4.29	4.99	4.35	4.93	4.32	4.06	1.46	1.05	1.25	0.986	0.264	1.81	0.996	1.99
CCAACTAGGTCAGAACAGGACAGTGAAGGATGAT	1.3	1.41	0.28	0.911	0.446	2.61	4.46	3.56	1.37	2.8	6.64	6.66	2.08	1.17	1.73	1.13	0.914	2.07	1.58	2.98
TCTCGGAGGACACGGAAGGTCAGAGCTCGACATC	2.08	1.8	1.19	1.33	-0.694	2.04	0.365	1.4	2.23	1.53	1.04	1.13	-0.462	-0.403	1.27	2.53	0.114	2.45	-0.138	3.44
CCTCGGAGGACAACAGGAGGTAAGAGCTGCCAGA	0.127	-0.463	-0.208	-0.701	-0.983	-0.345	0.154	-0.624	-0.764	-0.831	-0.141	-0.621	-1.15	-1.44	0.0253	-0.402	-0.651	-0.0361	0.0272	0.846
GCTTACGGATCAAAGGTTATAGCATGAATAGAAT	1.93	2.43	0.189	2.49	-0.332	4.12	5.77	6.43	4.61	7.07	-0.119	1.82	0.708	0.266	0.616	2.38	-0.00589	3.61	0.0862	1.42
TCATGTAGGTAAAAGGTGAAAGTCGGTGTGGTAA	1.69	1.64	0.309	1.98	0.274	5.78	9.58	8.82	8.8	9.11	5.39	5.6	0.711	0.765	2.48	1.67	0.518	2.72	1.33	1.81
